“And” between values parts separate entries of the source, which are not always exact repeats. Equal values may be shown once. The source made the active and inactive calls. The calls were made as follows: active = hit-call score of the fitted dose curve at least 0.9, where 1 is the maximum; inactive = score below 0.9.
experiment: BSK_3C_Proliferation: Cell Proliferation Assessment in the BioMAP Diversity Plus: 3C Assay (AID 2283006); settings: primary human endothelial cells (HUVEC);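 as to AC50: potency may reflect either rise or fall in cell number versus DMSO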
Method: BSK_3C is a cell-based, multiplexed-readout assay that uses umbilical vein endothelium, a human vascular primary cell, with measurements taken at 24 hours after chemical dosing in a 96-well plate.BSK_3C_Proliferation is an assay component measured in the BSK_3C assay. It measures 0.1% sulforhodamine related to cell proliferation using Sulforhodamine staining technology.Data from the assay component BSK_3C_Proliferation was analyzed into 1 assay endpoint. This assay endpoint, BSK_3C_Proliferation, was analyzed with bidirectional fitting relative to DMSO as the negative control and baseline of activity. Using a type of viability reporter, measures of total protein for gain or loss-of-signal activity can be used to understand the viability at the cellular-level. Furthermore, this assay endpoint can be referred to as a secondary readout, because this assay has produced multiple assay endpoints where this one serves a viability function. To generalize the intended target to other relatable targets, this assay endpoint is annotated to the cell cycle intended target family, where the subfamily is proliferation.
The levels of cell surface (or secreted, indicated by the prefix "s") biomarker endpoints were measured by ELISA. Overt cytotoxicity to cells in confluent adherent cultures (all systems other than the BT system) was assessed by measuring total protein levels using sulforhodamine B (SRB) staining in parallel cultures at the time of biomarker measurements, indicated as SRB endpoints. For proliferation assays for adherent cell types, individual cell types are cultured at sub-confluence and relative cell numbers quantified by SRB staining at time points optimized for each system (48 h: 3C and CASM3C systems; 72 h: BT and HDF3CGF systems; 96 h: SAg system). SRB was performed by staining cells with 0.1% SRB after fixation with 10% TCA and reading wells at 560 nm.Viability and proliferation of PBMC (T cells) was quantified by Alamar Blue reduction for the SAg and BT systems. For PBMC viability (referred to as PBMC Cytotoxicity within the assay endpoint names), cells were plated (75,000/well in a 96-well plate) and then chemical samples added for 1 h before addition of activators, SEB and TSST-1 (20 ng/mL final concentration each). Cells were incubated for 90 h. Then, Alamar Blue (20 uL/well) (Invitrogen, Cat DAL1100) was added for 6 h, and the plates were read with a fluorescence microplate reader at 546/580 nm (excitation/emission). For PBMC proliferation, cells were plated and activated as above but incubated for only 16 h prior to addition of Alamar Blue. Plates were read after 6 h.

SMILES | AC50 | outcome
CCCCCCCCCCCCCCCCCC[N+](C)(C)C | 1.36 µM (active) | –
COc1ccccc1Oc1c(NS(=O)(=O)c2ccc(C(C)(C)C)cc2)nc(-c2ncccn2)nc1OCCO | 28.2 µM (active) and 13.9 µM (active) | –
COc1cc(CNC(=O)CCCC/C=C/C(C)C)ccc1O | 8.93 µM (active) and 9.17 µM (active) | –
Cc1c(C(N)=O)cc([N+](=O)[O-])cc1[N+](=O)[O-] | – | inactive
CC[N+](CC)(CC(=O)Nc1c(C)cccc1C)Cc1ccccc1 (tested in a mixture with another compound) | – | inactive
C1CN(CCOCCN2CCOCC2)CCO1 | – | inactive
CN(C)c1ccc(C(c2ccccc2)c2ccc(N(C)C)cc2)cc1 | 2.81 µM (active) | –
CCCCCCCCCC/C=C/C1CC(=O)OC1=O (stereo unspecified) | – | inactive
CC(C)C1OCCN1CCOC(=O)NCCCCCCNC(=O)OCCN1CCOC1C(C)C (stereo unspecified) | – | inactive
O=C(C(=O)c1ccccc1)c1ccccc1 | – | inactive
CCC[Si](OC(C)=O)(OC(C)=O)OC(C)=O | – | inactive
Cc1cccnc1 | – | inactive
COc1ccc(C(=O)c2ccccc2O)c(O)c1 | 23.6 µM (active) | –
CC(C)CC(=O)CC(C)CC(C)C (stereo unspecified) | 36.6 µM (active) | –
Sc1nc2ccccc2s1 | – | inactive
CN(C)CCC(c1ccc(Cl)cc1)c1ccccn1 (stereo unspecified) | – | inactive
CN(C)Cc1cc(C(C)(C)C)c(O)c(C(C)(C)C)c1 | – | inactive
CCCCC(CC)COC(=O)C=Cc1ccc(OC)cc1 (stereo unspecified) | 32.7 µM (active) and 27.1 µM (active) | –
COC(=O)/C=C\C(=O)OC | – | inactive
OC(C(F)(F)F)(C(F)(F)F)C(O)(C(F)(F)F)C(F)(F)F | 22.1 µM (active) and 21.6 µM (active) | –
O=[N+]([O-])c1cc(S(=O)(=O)Nc2ccccc2)ccc1Nc1ccccc1 | 30.6 µM (active) and 30.9 µM (active) | –
Oc1cccc2ccccc12 | – | inactive
CCCCCCC(O)CCCCCCCCCCC(=O)OC (stereo unspecified) | – | inactive
Cc1cc(-n2nc3ccc(Cl)cc3n2)c(O)c(C(C)(C)C)c1 | – | inactive
CCCCCCCCCCC1CO1 (stereo unspecified) | 14.7 µM (active) | –
CCC(C)=NO | – | inactive

Source: PubChem BioAssay (EPA / NIEHS)
